In test [1] the target is Lysosomal acid glucosylceramidase (Homo sapiens) (UniProt P04062). Description: Glucocerebrosidase-p2 (AID 348; in the data active = potency below about 10 µM; also: potency is read from the fitted curve at half-maximal effect). The settings on record: purified GBA, blue fluorogenic substrate, 40 min. The method, boiled down: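 Compounds titrated from 0.6 nM upwards against 0.2 nM enzyme in pH 5.9 citric acid/KH2PO4, taurocholate, tween-20; blue fluorogenic substrate 80 uM, 40 min room temperature, stopped and read Ex 365/Em 440 for AC50.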

The nature of test [2]: AP1 Signaling Pathway (AID 357).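 Also: ME-180 reporter cells stimulated with EGF at its EC50 level; % is scaled to controls: 0 for no effect and ±100 for the full control effect.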 The settings on record: ME-180 AP-1-bla reporter, EGF-induced, beta-lactamase ratio, 5 h; at 7.69 µM (top of the series) unless noted. An outline of the steps: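 Titration-series screen for positive or negative modulators of EC50 EGF-induced signaling in ME-180 cells carrying an AP-1-driven beta-lactamase reporter. After 5 hours at 37 degrees Celsius, CCF4 460nm/530nm emission ratio gave %Activity; AC50 values derived.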

The target of test [3] is Cytochrome P450 1A2 (Homo sapiens) (UniProt P05177). Description: p450-cyp1a2 (AID 410; calls by dose curve; also: potency is read from the fitted curve at half-maximal effect). Particulars: recombinant CYP1A2, luciferin-ME demethylation, luminescence; series mostly up to 57 µM. An outline of the steps:
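Luminescent readout of luciferin formed from Luciferin-ME by human CYP1A2; data normalized against complete inhibition by 57 uM furafylline. Enzyme 20nM, substrate 100uM at Km, 100mM KPO4 buffer, 60 min reaction at room temperature.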

A short description of test [4]: NFAT Signaling Pathway (AID 444).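 Also: carbachol stimulus at about its EC50 of 1 µM final; % is scaled to controls: 0 for no effect and ±100 for the full control effect.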 Particulars: Jurkat NFAT-bla M1, carbachol, beta-lactamase ratio, 5 h; at 7.69 µM (top of the series) unless noted. The method, boiled down: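 Jurkat cells with NFAT-driven β-lactamase reporter and co-expressed M1 receptor, stimulated with carbachol (final 1 uM, ~EC50), compound titration, 5 h at 37 °C. CCF4 loaded 1 h at RT; 460/530 nm ratio gave %activity and AC50.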

A short description of test [5]: Stat Signaling Pathway (AID 446).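 Also: ME-180 cervical cancer cells given 40 pM IL-6 alongside compound; SIE-controlled beta-lactamase reporter measured as 460/530 nm FRET emission ratio; % is scaled to controls: 0 for no effect and ±100 for the full control effect.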 The settings on record: ME-180 SIE beta-lactamase reporter, IL-6 stimulated, 5 h; at 7.69 µM (top of the series) unless noted. An outline of the steps:
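Reporter line: ME-180 cervical carcinoma, SIE-beta-lactamase. Treatment: compound with 40 pM IL-6, 5 hrs, 37 C, in low-serum OPTI-MEM with 10 mM HEPES pH 7.3. Detection: 460/530 nm fluorescence.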

The target in test [6] is Glucocorticoid receptor (Homo sapiens) (UniProt P04150). Description: GR-GFP Redistribution (AID 450;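 active = compounds whose dose series gives a full or clear partial fitted curve of increased nuclear translocation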; also: potency is read from the fitted curve at half-maximal effect). Particulars: U2OS GR-GFP nuclear translocation, laser cytometry, 2 h.
The target is the same in test [7]. The experiment in a line: GR-EFC Redistribution (AID 451; calls by dose curve; also: potency is read from the fitted curve at half-maximal effect). Particulars: CHO-K1 GR-EFC translocation, beta-gal luminescence, 2 h. The method, boiled down:
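CHO-K1 cells expressing nuclear EA and GR-ED fragments of b-gal; compounds titrated up to 46 uM final, 2 h at 37 C. GR nuclear translocation read as complemented b-gal luminescence after 1 h RT detection.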

Test [8] deals with Mitogen-activated protein kinase 10 (Mus musculus) (UniProt Q61831). The experiment in a line: JNK3 AlphaScreen Assay (AID 530).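 Also: kinase came from lysate of stimulated human HepG2 cells; signal reports phosphorylation of biotinylated GST-cJun 1-79 at Ser73 with 10 µM ATP; % is scaled to controls: 0 for no effect and ±100 for the full control effect.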 Particulars: JNK3 lysate, c-Jun phosphorylation; series mostly up to 57.1 µM. The method, boiled down: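 Pre-activated (IL-1β/TNFα) JNK3 in HepG2 lysates phosphorylates biotin-GST-cJun(1-79), 10 uM ATP; anti-phospho-cJun(Ser73) AlphaScreen read at room temperature, pH 7.6 Tris buffer. Compounds pre-incubated 15 min as titrations.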

Test [9] addresses Cytochrome P450 3A4 (Homo sapiens) (UniProt P08684). Description: qHTS Assay for Inhibitors and Substrates of Cytochrome P450 3A4 (AID 884; active = well fitted curve in the direction sought with a large enough effect; an effect the other way counts as inactive or inconclusive; also: nearly all actives have a fitted effect of over 50% in size; also: potency is read from the fitted curve at half-maximal effect). Particulars: recombinant CYP3A4, Luciferin-PPXE luminescence; series mostly up to 57.1 µM. An outline of the steps: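 20 nM human CYP3A4 with 25 uM Luciferin-PPXE (at KM) in 200 mM KPO4, preincubated 10 min with compound; NADPH regeneration started a 60 min RT reaction. Luciferin detected by luminescence, normalized to 57 uM ketoconazole as full inhibition.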

For test [10] the target is unchanged. Description: qHTS Assay for Activators of Cytochrome P450 3A4 (AID 885; active = well fitted curve in the direction sought with a large enough effect; an effect the other way counts as inactive or inconclusive; also: nearly all actives have a fitted effect of over 65% in size). The settings on record: recombinant CYP3A4, Luciferin-PPXE luminescence, 60 min; series mostly up to 57.1 µM. The method, boiled down:
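Signal was normalized against complete inhibition by 57 uM ketoconazole. The reaction used 20nM CYP3A4 with 25uM Luciferin-PPXE, 10-min compound preincubation and a 60-min NADPH-supported step at RT.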

Test [11] addresses Cytochrome P450 2C19 (Homo sapiens) (UniProt P33261). Description: qHTS Assay for Inhibitors and Substrates of Cytochrome P450 2C19 (AID 899; active = well fitted curve in the direction sought with a large enough effect; an effect the other way counts as inactive or inconclusive; also: potency is read from the fitted curve at half-maximal effect; nearly all actives have a fitted effect of over 60% in size). Particulars: recombinant CYP2C19, luciferin-H EGE luminescence; series mostly up to 57.1 µM. The method, boiled down: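 Signal comes from luciferase acting on luciferin released by CYP2C19-mediated hydroxylation of Luciferin-H EGE, 10uM (KM). Assay mix: 5nM enzyme, 50mM KPO4; 60 min at 37C with NADPH regeneration. Data normalized against 57uM ketoconazole.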
A general note: qHTS replaces the single test concentration by a dilution series.

Test [12] can be described thus: Confirmation and Secondary Assay for Modulators of Hemoglobin Beta Chain Splicing at IVS2 654 locus (AID 910; active = well fitted curve in the direction sought with a large enough effect; an effect the other way counts as inactive or inconclusive;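 also: HeLa cells stably carrying EGFP split by mutant beta-globin IVS2-654 intron; % of control where 0% means no effect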). Particulars: HeLa EGFP-654 splicing reporter, GFP fluorescence, 48 h; series mostly up to 38.3 µM. The method, boiled down: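 HeLa cells stably expressing EGFP interrupted by β-globin IVS2-654 intron, seeded overnight in Opti-MEM/2% FCS, then treated 2 days at 37 °C. Restored splicing read as total peak GFP intensity per well by laser scanning cytometry (488 nm excitation, 500–520 nm emission); 500 nM antisense PNA as control.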

Test [13] in a line: Confirmation and Secondary Assay for Modulators of Hemoglobin Beta Chain Splicing at IVS2 705 locus (AID 930; active = well fitted curve in the direction sought with a large enough effect; an effect the other way counts as inactive or inconclusive;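 also: HeLa cells stably expressing the EGFP-705 splicing reporter; GFP fluorescence per well restored by corrected splicing of the IVS2-705 intron in EGFP; % of control where 0% means no effect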). The settings on record: HeLa EGFP-705 splicing reporter, GFP fluorescence, 48 h; series mostly up to 38.3 µM. The method, boiled down:
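HeLa EGFP-705 reporter; 500 cells/well, o/n 37C 5% CO2; cpd 2 d; 488 ex/500-520 em laser scan; total peak GFP intensity/well. Ref: 500 nM […] antisense PNA.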

A short description of test [14]: qHTS Assay for Lipid Storage Modulators (AID 1519; calls by dose curve). Particulars: Drosophila S3 cells, BODIPY lipid droplet/cell ratio, laser cytometry, cells loaded with oleic acid; for activity change, negative = inhibition: at 57.5 µM (top of the series). An outline of the steps: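 Cells seeded at 5,000 per well were treated with compounds over a concentration series and loaded with oleic acid (400 uM, as added). Lipid droplet fluorescence (488 nm excitation, 500-530 nm channel) was read by laser-scanning cytometry and normalized to 20 uM Triacsin C.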

Test [15] addresses Ubiquitin carboxyl-terminal hydrolase 1 (Homo sapiens) (UniProt O94782). Description: Inhibitors of USP1/UAF1: Pilot qHTS (AID 504865; active = well fitted curve in the direction sought with a large enough effect; an effect the other way counts as inactive or inconclusive;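 also: rhodamine fluorescence freed from ubiquitin-rhodamine substrate followed over time; top concentration of the series differs between compounds; % is scaled to controls: 0 for no effect and ±100 for the full control effect; nearly all actives have a fitted effect of over 35% in size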). The settings on record: purified USP1/UAF1, Ub-rhodamine cleavage fluorescence; series mostly up to 54.9 µM. The method, boiled down: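 Deubiquitinase activity followed as kinetic rhodamine fluorescence release from 150 nM Ub-Rho. 1 nM USP1/UAF1 with compound, after 15 min room-temperature preincubation, in HEPES pH 7.8 buffer containing TCEP, EDTA, BSA and Tween-20.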

For test [16], the target named is 3',5'-cyclic-AMP phosphodiesterase 4B (Homo sapiens) (UniProt Q07343). Description: qHTS Assay for Inhibitors of PDE-IV (AID 607; active = well fitted activation curve with a large enough effect in the main read-out, with a control signal flat, not every such curve was filed as active; also: % of control where 0% means no effect). Particulars: HEK293 ACTOne CNG channel cells, membrane potential fluorescence; series mostly up to 22.9 µM. An outline of the steps: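 Cell-based read-out of cAMP via a modified cyclic nucleotide-gated channel and membrane potential dye (535/590 nm) in HEK293 cells expressing PDE4 endogenously. Compounds tested up to 22.9 uM final; 100 uM RO 20-1724 reference.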

The nature of test [17]: qHTS Assay for Identification of Small Molecule Agonists for Hypoxia Response Element Signaling Pathway (AID 914; active = well fitted activation curve with a large enough effect in the signal ratio, with a control signal flat, not every such curve was filed as active; the % refers to the signal ratio; also: % of control where 0% means no effect). The settings on record: ME-180 (cervical carcinoma) HRE-bla reporter, beta-lactamase ratio, CoCl2, 17 h; activation: stronger effect = higher value. The method, boiled down:
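Read-out: CCF4 FRET ratio of 460nm to 530nm emission (excitation 405nm) after 2.5 hours at room temperature, taken from HRE-bla ME-180 cells that had been exposed to compound and EC50 CoCl2 for 17 hours.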

In test [18] the target is Cytochrome P450 2D6 (Homo sapiens) (UniProt P10635). Description: qHTS Assay for Inhibitors and Substrates of Cytochrome P450 2D6 (AID 891; active = well fitted curve in the direction sought with a large enough effect; an effect the other way counts as inactive or inconclusive; also: potency is read from the fitted curve at half-maximal effect; nearly all actives have a fitted effect of over 60% in size). The settings on record: recombinant CYP2D6, luciferin-ME EGE luminescence; series mostly up to 57.1 µM. An outline of the steps:
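Human CYP2D6 (5 nM) with 30 uM Luciferin-ME EGE (at Km) in 100 mM KPO4, compound preincubated 10 min, then NADPH regeneration system for 60 min at room temperature. Luciferin read by luminescence; normalized to 1.43 uM quinidine.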

Where [19] appears, read: measured here: cell count channel max response.
The mark [20] stands for this setting: measured here: lipid channel max response.

Results filed as inconclusive are left out. Activity calls are given as the source filed them. Unless noted, calls follow the shape of the dose curve; as a rule, active = well fitted curve in either direction with a large enough effect (not every such curve was filed as active); inconclusive = small, poorly fitted or top-dose-only effect, or another doubt; inactive = flat fitted curve, though single readings scatter.

Sequence of 3',5'-cyclic-AMP phosphodiesterase 4B (Homo sapiens) (Q07343 whole entry, looked up): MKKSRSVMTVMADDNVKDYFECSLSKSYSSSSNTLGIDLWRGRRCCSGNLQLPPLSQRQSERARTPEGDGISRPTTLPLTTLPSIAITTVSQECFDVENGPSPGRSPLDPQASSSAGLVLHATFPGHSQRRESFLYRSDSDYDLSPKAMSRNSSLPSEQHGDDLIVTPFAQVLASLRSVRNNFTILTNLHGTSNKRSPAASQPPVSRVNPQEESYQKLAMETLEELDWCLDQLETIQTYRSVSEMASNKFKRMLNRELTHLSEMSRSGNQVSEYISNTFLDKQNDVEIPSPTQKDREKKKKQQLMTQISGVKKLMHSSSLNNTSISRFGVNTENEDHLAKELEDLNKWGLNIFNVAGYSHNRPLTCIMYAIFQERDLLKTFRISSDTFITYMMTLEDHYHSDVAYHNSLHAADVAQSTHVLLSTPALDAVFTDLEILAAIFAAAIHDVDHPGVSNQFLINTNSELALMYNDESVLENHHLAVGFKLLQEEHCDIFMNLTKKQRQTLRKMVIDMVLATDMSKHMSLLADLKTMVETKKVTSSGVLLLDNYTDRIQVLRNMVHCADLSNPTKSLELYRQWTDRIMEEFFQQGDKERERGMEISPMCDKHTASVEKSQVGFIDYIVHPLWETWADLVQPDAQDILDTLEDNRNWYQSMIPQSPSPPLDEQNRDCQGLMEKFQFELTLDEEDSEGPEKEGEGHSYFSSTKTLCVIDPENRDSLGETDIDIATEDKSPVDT
Sequence of Glucocorticoid receptor (Homo sapiens) (P04150 whole entry, looked up): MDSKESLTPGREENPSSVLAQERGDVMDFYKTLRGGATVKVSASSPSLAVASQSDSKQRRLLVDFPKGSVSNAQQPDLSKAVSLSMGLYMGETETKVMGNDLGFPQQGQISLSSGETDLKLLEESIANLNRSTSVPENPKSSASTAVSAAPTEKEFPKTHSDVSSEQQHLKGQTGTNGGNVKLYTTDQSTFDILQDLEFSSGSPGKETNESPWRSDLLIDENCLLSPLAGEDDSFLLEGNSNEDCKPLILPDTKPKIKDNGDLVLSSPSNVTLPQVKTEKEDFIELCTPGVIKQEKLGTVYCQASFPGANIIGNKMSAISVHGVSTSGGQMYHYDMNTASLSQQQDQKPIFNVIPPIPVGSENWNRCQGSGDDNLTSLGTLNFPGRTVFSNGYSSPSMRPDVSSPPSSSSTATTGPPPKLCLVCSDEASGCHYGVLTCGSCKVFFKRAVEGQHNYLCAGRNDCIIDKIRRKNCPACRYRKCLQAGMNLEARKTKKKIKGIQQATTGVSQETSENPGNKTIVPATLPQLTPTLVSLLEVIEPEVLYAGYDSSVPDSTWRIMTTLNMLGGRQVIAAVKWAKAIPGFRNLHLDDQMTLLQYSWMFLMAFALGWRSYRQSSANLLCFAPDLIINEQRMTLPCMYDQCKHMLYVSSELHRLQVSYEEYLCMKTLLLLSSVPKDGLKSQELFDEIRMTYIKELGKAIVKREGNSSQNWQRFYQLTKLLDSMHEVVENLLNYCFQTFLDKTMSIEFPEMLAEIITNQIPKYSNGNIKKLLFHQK
Sequence of Cytochrome P450 3A4 (Homo sapiens) (P08684 whole entry, looked up): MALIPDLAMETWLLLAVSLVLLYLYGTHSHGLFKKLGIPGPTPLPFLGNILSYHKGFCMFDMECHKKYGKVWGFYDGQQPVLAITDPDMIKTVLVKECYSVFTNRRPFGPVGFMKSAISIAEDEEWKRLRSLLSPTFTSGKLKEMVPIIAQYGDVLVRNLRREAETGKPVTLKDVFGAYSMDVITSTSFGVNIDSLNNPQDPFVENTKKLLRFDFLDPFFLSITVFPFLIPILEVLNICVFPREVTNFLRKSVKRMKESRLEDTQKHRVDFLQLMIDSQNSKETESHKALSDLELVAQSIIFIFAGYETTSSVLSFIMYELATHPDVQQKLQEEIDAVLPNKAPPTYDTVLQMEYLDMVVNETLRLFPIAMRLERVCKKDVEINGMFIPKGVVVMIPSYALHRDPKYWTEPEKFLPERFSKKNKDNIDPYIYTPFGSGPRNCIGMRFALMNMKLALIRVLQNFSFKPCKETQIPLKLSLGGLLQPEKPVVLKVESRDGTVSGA
Sequence of Cytochrome P450 1A2 (Homo sapiens) (P05177 whole entry, looked up): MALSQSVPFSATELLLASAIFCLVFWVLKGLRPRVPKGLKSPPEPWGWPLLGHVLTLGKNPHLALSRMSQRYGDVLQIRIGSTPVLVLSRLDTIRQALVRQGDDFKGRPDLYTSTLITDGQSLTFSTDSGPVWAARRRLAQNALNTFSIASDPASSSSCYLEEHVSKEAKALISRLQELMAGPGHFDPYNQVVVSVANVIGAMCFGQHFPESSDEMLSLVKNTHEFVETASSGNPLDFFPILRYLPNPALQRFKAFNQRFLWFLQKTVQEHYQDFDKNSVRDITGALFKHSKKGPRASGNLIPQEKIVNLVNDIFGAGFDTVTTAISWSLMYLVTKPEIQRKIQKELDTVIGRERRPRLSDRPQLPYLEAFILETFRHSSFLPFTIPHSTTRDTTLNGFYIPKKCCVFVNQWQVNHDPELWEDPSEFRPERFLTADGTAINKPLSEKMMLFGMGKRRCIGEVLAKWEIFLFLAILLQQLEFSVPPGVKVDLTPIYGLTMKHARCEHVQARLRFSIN
Sequence of Ubiquitin carboxyl-terminal hydrolase 1 (Homo sapiens) (O94782 whole entry, looked up): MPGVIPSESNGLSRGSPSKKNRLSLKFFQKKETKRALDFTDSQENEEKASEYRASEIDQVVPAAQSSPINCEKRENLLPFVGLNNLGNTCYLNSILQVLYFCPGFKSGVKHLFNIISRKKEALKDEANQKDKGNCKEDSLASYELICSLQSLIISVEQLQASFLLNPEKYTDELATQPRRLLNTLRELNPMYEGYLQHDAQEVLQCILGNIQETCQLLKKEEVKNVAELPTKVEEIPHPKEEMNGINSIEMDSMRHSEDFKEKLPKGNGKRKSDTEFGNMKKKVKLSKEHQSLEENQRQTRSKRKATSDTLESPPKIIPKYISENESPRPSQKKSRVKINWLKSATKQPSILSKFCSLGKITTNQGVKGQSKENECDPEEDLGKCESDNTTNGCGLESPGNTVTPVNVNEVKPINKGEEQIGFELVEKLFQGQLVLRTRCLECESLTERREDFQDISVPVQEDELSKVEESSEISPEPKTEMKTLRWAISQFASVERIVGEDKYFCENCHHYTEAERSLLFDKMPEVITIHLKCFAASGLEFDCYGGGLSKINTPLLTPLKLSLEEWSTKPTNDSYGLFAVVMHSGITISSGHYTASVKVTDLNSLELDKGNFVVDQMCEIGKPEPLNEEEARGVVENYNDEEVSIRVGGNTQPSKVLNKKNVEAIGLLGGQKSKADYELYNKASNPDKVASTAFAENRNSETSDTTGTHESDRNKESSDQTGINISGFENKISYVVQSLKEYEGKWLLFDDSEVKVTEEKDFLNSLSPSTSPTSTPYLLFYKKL
Sequence of Lysosomal acid glucosylceramidase (Homo sapiens) (P04062 whole entry, looked up): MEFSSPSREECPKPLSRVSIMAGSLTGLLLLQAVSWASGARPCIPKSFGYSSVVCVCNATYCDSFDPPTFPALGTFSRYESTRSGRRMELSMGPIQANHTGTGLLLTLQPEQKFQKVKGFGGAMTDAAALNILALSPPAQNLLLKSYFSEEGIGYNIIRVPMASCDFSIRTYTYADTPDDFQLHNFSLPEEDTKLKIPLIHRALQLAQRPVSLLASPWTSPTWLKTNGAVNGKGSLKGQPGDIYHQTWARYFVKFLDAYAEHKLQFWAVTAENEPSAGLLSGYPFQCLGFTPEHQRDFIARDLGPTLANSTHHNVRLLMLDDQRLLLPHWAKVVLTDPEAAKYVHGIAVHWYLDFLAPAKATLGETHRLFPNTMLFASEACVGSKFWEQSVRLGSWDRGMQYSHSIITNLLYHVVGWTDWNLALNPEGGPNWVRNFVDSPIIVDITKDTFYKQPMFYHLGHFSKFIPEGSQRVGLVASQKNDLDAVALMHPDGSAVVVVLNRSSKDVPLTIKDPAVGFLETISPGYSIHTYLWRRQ
Sequence of Cytochrome P450 2C19 (Homo sapiens) (P33261 whole entry, looked up): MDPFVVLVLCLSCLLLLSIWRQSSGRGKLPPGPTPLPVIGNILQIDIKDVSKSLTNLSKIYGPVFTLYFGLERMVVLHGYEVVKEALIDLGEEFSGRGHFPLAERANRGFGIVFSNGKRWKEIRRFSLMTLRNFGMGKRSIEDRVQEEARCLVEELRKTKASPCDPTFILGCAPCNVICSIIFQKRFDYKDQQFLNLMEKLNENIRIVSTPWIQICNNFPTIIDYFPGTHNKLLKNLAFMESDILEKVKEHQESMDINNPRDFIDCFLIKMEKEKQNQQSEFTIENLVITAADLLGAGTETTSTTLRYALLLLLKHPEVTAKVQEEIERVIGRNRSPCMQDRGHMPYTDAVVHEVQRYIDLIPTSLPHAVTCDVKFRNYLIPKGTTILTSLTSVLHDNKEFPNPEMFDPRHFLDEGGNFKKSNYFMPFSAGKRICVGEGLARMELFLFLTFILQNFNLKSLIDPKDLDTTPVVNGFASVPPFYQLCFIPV
Sequence of Cytochrome P450 2D6 (Homo sapiens) (P10635 whole entry, looked up): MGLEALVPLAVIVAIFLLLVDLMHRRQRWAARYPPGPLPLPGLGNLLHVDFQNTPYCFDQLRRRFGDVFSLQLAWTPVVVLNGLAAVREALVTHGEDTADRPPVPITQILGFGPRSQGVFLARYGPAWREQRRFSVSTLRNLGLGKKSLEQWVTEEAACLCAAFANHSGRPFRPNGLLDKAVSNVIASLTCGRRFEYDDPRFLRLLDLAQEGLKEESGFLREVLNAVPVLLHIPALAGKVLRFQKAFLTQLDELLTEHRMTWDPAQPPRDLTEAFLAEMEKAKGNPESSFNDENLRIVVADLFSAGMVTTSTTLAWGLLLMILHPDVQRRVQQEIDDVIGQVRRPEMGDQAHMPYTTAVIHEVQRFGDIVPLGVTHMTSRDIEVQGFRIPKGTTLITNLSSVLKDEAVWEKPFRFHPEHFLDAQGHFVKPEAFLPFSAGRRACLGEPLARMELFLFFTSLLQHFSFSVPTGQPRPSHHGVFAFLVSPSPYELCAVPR

Turning to `Cc1ccccc1-c1nc(-n2ccnc2)c2ccccc2n1`, the Potency in [1] is > 11.4 µM (inactive); in [3], 0.316 µM (active); in test [6] it was > 46 µM (inactive); in test [7], > 46 µM (inactive); in test [9], 0.398 µM (active); in test [11], 5.01 µM (active). Also, the activity change, negative = inhibition is -12.3% (inactive) in test [2], -10.1% (inactive) in test [4] and 5.99% (inactive) in [14]. Also, the activity, negative = inhibition in test [5] is 0.874% (inactive). The Potency entry in [8], in [10] and in test [12] was “inactive” in each case. The compound was classed as inactive in test [13]. The max response in test [14] (setting [19]) is -6.87%; in [14] (setting [20]) it was -2.77%.

As for `Cc1cccc(CNc2ccnc(-c3ccc(C(=O)N(C)C)cc3)n2)c1`, the Potency in test [1] was > 11.4 µM (inactive); in [3] it was 25.1 µM (active); in [6], > 46 µM (inactive); in [7], > 46 µM (inactive). In addition, the activity change, negative = inhibition in test [2] is -17.2% (inactive); in [4], 6.95% (inactive); in test [14], 7.06% (inactive). The activity, negative = inhibition in test [5] was -2.13% (inactive). Further, the Potency result in test [8], in test [9], in test [12] and in [15] was “inactive” in each case. Also, in test [13], the call was inactive. The max response in [14] (setting [19]) is -6.92%; in test [14] (setting [20]), 0.35%.

As for `CNc1ncnc2ccc(-c3ccccc3OC)cc12`, the Potency in [1] was > 11.4 µM (inactive); in [3], 2.51 µM (active); in [6] it was > 46 µM (inactive); in test [7] it was > 46 µM (inactive). Further, the results for the activity change, negative = inhibition in [2], in test [4] and in [14] were 0.353% (inactive), 15.1% (inactive) and 1.03% (inactive), respectively. The activity, negative = inhibition in test [5] is -15.7% (inactive). The Potency result in test [8], in test [16], in [10], in [12] and in [15] was “inactive” throughout. Further, the outcome in test [13] was inactive. Further, the max response in test [14] (setting [19]) worked out at 0.392%; in test [14] (setting [20]) it was 0.542%.

Regarding `O=C(c1cc(C(F)(F)F)cc(C(F)(F)F)c1)N1CCC2(CC1)CCN(c1ncccn1)CC2`, the Potency in test [1] is > 11.4 µM (inactive); in test [7], > 46 µM (inactive). The activity change, negative = inhibition in [2] was -11.6% (inactive); in test [4], 28.8% (inactive); in test [14], 3.41% (inactive). For the same compound, the Potency result in test [3], in test [8] and in test [16] was “inactive” in each case. In addition, in test [5], the activity, negative = inhibition was -7.73% (inactive). The activation in test [17] was 1.37% (inactive). Besides, the max response in test [14] (setting [19]) is 13.8%; in test [14] (setting [20]), 23.2%.

As for `O=S(=O)(c1ccccc1)N1CCC[C@@]2(CCN(Cc3nccs3)C2)C1`, the Potency in test [1] is > 11.4 µM (inactive); in [3], 15.8 µM (active); in test [7], > 46 µM (inactive); in [9], 3.16 µM (active); in [18], 2.51 µM (active); in test [11] it was 7.94 µM (active). Besides, the results for the activity change, negative = inhibition in test [2], in test [4] and in test [14] were -10.5% (inactive), -1.46% (inactive) and 0.281% (inactive), respectively. In test [5], the activity, negative = inhibition is -1.53% (inactive). For the same compound, the Potency entry in [8], in [16] and in test [10] was “inactive” throughout. In addition, the results for the max response in test [14] (setting [19]) and in test [14] (setting [20]) were 10.8% and 15.6%, respectively.

As to `COc1cccc(-c2nccc(NC3CCNCC3)n2)c1`, the Potency is > 11.4 µM (inactive) in test [1], 6.31 µM (active) in test [3], > 46 µM (inactive) in test [6] and > 46 µM (inactive) in [7]. Moreover, the results for the activity change, negative = inhibition in test [2], in test [4] and in test [14] were 6.93% (inactive), 8.54% (inactive) and 0.723% (inactive), respectively. The activity, negative = inhibition in test [5] was 14.2% (inactive). The Potency entry in [8], in [16], in [12] and in [15] was “inactive” each time. Further, the call in [13] was inactive. In addition, the values for the max response in test [14] (setting [19]) and in test [14] (setting [20]) were 4.24% and 1.95%, respectively.

The record behind these values is PubChem BioAssay (NCATS).
